Assay outcomes (PubChem)
Hits are enriched below; roughly 21% of the tested compounds scored in any of these assays.
TDP1 cell CPT: growth inhibition of DT40 Tdp1-/-;hTDP1 cells with camptothecin (screen for TDP1 inhibitors) | AID 686979 | hit rate 12% among 420,000 | chicken DT40 Tdp1-/-;hTDP1 cells + 20 nM CPT, ATP luminescence, 48 h | Potency, µM (titrated, usually from 46.2 µM), inactives show top-dose activity change, negative = growth inhibition, actives largely listed as inhibitors; further: potency means the concentration at half of the fitted maximal effect; nearly all actives have a fitted effect of over 55% in size
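Chicken DT40 Tdp1-/- cells stably complemented with human TDP1 were seeded at 400 cells/well in medium containing 20 nM camptothecin, exposed to pin-transferred compounds, and grown at 37 °C for at least 48 hr. Viability was read as ATP luminescence.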
TDP1 cell noCPT: qHTS for Inhibitors of human tyrosyl-DNA phosphodiesterase 1 (TDP1): qHTS in cells in absence of CPT; DT40 Tdp1-/- hTDP1 cells, no CPT, ATP luminescence, 48 h; Potency, µM (top dose mostly 46.2 µM), inactives show at the highest dose activity change, negative = growth inhibition, usual class: inhibitors; hit rate 15% among 420,000; further: potency means the concentration at half of the fitted maximal effect; nearly all actives have a fitted effect of over 55% in size
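Seeded 400 DT40-hTDP1 cells/well (vehicle DMSO, no 20 nM CPT); pinned compounds; ≥48 hr at 37 °C; CellTiter-Glo luminescence as viability measure.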
Gal4-VP16 FLuc: Gal4-VP16 reporter inhibition counter-screen; hit rate 3.5% among 310,000; Drosophila S2 Gal4-VP16 UAS-luciferase, luminescence, 20 h; Potency, µM (titrated, usually from 53.6 µM), without a hit: at the highest dose activity, negative = inhibition, actives largely listed as inhibitors; AID 2546;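 further: Gal4-VP16 expression switched on by copper sulfate through the metallothionein promoter; potency means the concentration at half of the fitted maximal effect; nearly all actives have a fitted effect of over 50% in size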
RORgamma inh: inhibitors of mouse ROR gamma transcriptional activity | P51450 | Drosophila S2 Gal4-RORgamma UAS-luciferase reporter, 20 h | Potency, µM (highest dose often 53.6 µM), inactives show at the top dose activity change, negative = inhibition, hits mostly inhibitors | hit rate 5.4% among 310,000; further: potency means the concentration at half of the fitted maximal effect; nearly all actives have a fitted effect of over 60% in size
Target sequence (P51450 whole entry, looked up, the tested form may be a part): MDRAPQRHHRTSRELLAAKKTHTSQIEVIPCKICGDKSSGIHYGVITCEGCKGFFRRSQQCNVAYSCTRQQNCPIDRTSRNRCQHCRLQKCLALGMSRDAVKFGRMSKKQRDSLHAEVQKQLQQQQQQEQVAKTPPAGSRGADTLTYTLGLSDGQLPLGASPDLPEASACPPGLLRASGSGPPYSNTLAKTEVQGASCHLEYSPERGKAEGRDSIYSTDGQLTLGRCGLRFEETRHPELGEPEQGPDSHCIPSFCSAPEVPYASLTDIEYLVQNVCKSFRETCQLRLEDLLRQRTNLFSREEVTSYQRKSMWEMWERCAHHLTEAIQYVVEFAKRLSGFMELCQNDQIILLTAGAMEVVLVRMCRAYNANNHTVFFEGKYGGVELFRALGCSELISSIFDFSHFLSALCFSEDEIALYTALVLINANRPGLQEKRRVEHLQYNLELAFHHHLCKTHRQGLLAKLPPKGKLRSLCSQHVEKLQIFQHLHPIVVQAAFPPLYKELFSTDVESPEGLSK
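Luminescence from a UAS-regulated Photinus luciferase reporter in stably transfected Drosophila Schneider cells is measured; decreased signal marks ROR gamma inhibition. Fusion expression is induced by 700 uM copper sulfate for 20 hr.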
ELG1 repair inh: blocks ELG1-dependent DNA repair in HEK293T cells; AID 504467; HEK293T ELG1-luciferase reporter, luminescence, 16 h; DNA damage induced by 5-fluorouridine; Potency, µM (titrated, usually from 46.1 µM), inactives show at the highest dose activity change, negative = inhibition, hits mostly inhibitors; hit rate 2.3% among 330,000; further: potency means the concentration at half of the fitted maximal effect; nearly all actives have a fitted effect of over 55% in size
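5-Fluorouridine DNA damage + compound/DMSO, 2,000 cells/well, 16 h, 37 °C/5% CO2. ONE-Glo, 30 min RT, luminescence. Readout = decrease in reporter signal.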
IL-1B inflam inh: inhibitors of inflammasome signaling (IL-1 beta secretion); THP-1 LPS/ATP IL-1B secretion, AlphaLISA, 16 h; active compounds read low; activity change, % at 57.5 µM; hit rate 4.7% among 360,000; in the data active means activity change below about -50%; inconclusive means mostly about -30% to -49%
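Secreted IL-1B measured by AlphaLISA bead assay after 16 h compound exposure of THP-1 cells; compounds (final up to 57.5 uM) added 1 h before LPS (250 ng/mL) and ATP (1.25 mM) stimulation; lower signal means less secretion.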
Starred values were filed as active, the others as inactive; i = inactive; u = inconclusive; x = not tested or not shown; [ ] = another dose, or the depositor's remark. Unless noted, the call rests on the fitted dose curve; in most records, active means well fitted curve in the direction sought with a large enough effect; inconclusive means small, poorly fitted or top-dose-only effect, or another doubt; inactive means no such curve, though single readings can be large; an effect the other way counts as inactive or inconclusive. On the % scale 0 is the no-effect control and ±100 the full control effect.

SMILES	TDP1 cell CPT	TDP1 cell noCPT	Gal4-VP16 FLuc	RORgamma inh	ELG1 repair inh	IL-1B inflam inh
O=C(NCC1OCCc2ccccc21)c1ccc(NC(=O)c2ccccc2Cl)cc1 (stereo not drawn)	-21%	u	u	25%	u	-73*
COc1cccc(-c2sc3ccccc3c2-c2ccc(OCCN3CCCCC3)cc2)c1	u	18µM*	x	x	12%	u
CCc1c(C)sc2c1CCN(Cc1ccc(F)cc1)C2c1ccccc1 (stereo not drawn)	u	4.6µM*	x	x	x	x
CN(CCO)C(=O)c1cn(C2CCCN(Cc3ccc(C(F)(F)F)cc3)C2)nn1 (stereo not drawn)	2%[9.04 µM]	u	x	x	x	x
CC(=O)c1ccc(NC(=S)NC(=O)/C=C/c2ccc(F)cc2)cc1	-5%	u	8%	u	u	-12
COc1ccc(NC(=O)COc2coc(CN3CCN(c4ccccc4)CC3)cc2=O)cc1	21µM*	u	x	x	-9%	1
COc1ccc(N(CC(=O)NCCc2cccc(C)c2)S(=O)(=O)c2c(C)noc2C)cc1	u	18µM*	-13%	15%	2%	-16
COc1ccc(NC(=O)CN(C)CC(=O)Nc2ccc3c(c2)CCC3)cc1	-22%	-18%	7%	33%	-4%	-9
COC(=O)[C@]1(Sc2ccc(C)cc2)CC(=O)N[C@@H]1c1ccccc1	-3%	u	x	x	x	22
COc1ccccc1NC(=O)CCNS(=O)(=O)c1ccc2c(c1)CCN2C(C)=O	-4%	21%	1%	5%	-2%	4
Cc1ccc(CN2CCc3nnc(C(NC(=O)c4ccoc4)C(C)C)n3CC2)cc1C (stereo not drawn)	7%	-9%	x	x	x	x
CC(Oc1ccccc1)C(=O)N1CCN(C(=O)C(C)Oc2ccccc2)CC1 (stereo not drawn)	-2%	3%	2%	7%	6.5µM*	i
CCOC(=O)c1c(C)[nH]c(C(=O)OCC(=O)NC2(C#N)CCCCC2)c1C	u	u	x	x	-16%	u
COc1ccc(CN(C(=O)CSc2nnc(-c3c[nH]c4ccccc34)o2)c2ccc(F)cc2)cc1OC	8.2µM*	9.2µM*	-21%	u	5.2µM*	-83*
COc1cc(/C=N/NC(=O)c2cccc([N+](=O)[O-])c2)ccc1OCc1ccccc1	u	u	u	3.2µM*	u	-3
COC(=O)c1c(OCc2cccnc2)cc(=O)n2c1CCN(C(=O)c1c3c(nn1C)CCCC3)CC2	-2%	-11%	x	x	x	x
CN(C)CCSc1nnc2sc3ccccc3n12	-8%	-23%	2%	-17%	9%	15
CCOC(=O)C1=C(COC(=O)COc2ccccc2C(C)C)NC(=O)NC1C (stereo not drawn)	-3%	-14%	x	x	4%	4
CS(=O)(=O)N1CC2CCCN2c2cc(C(F)(F)F)ccc21 (stereo not drawn)	-16%	-21%	-8%	8%	-16%	-4
O=C(NCCNc1ccc(Cl)cc1[N+](=O)[O-])c1ccccc1F	-18%	21µM*	-7%	32%	u	-7
COc1ccc2oc(-c3ccc(C)c(NC(=O)c4cccnc4)c3)nc2c1	-14%	1%	x	x	x	x
COc1ccc(NC(=O)CC2Nc3ccccc3NC2=O)cc1 (stereo not drawn)	u	23µM*	x	x	x	x
Cc1c(Cl)cccc1-n1ncc(C(=O)N2CCOCC2)c1C1CCN(C(=O)OC(C)(C)C)CC1	u	-17%	x	x	x	x
Cc1ccc(-c2cc(-c3ccccc3C)[nH]n2)c(O)c1	u	u	1.4µM*	0.79µM*	u	-11
CC(NC(=O)CSc1nc2sc3c(c2c(=O)n1-c1ccccc1)CCCC3)c1ccccc1 (stereo not drawn)	6.5µM*	u	-1%	-8%	u	36
COc1cc(C(C)=O)ccc1OCC(=O)Nc1ccc(Cl)c(S(=O)(=O)N2CCOCC2)c1	23µM*	18µM*	x	x	u	0
